Compound activity as filed in PubChem.
An excerpt weighted towards active compounds, which were near 19% of everything screened.
HT1080 IDH1KD tx = HT-1080 IDH1 knockdown cell toxicity (counter line); HT-1080 IDH1 knockdown viability, ATP luminescence, 48 h; Potency, µM (highest dose often 46.1 µM), for the others: top-dose activity, negative = toxicity, hits mostly cytotoxic; 360,000 tested, 2% active;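 further: potency means the concentration at half of the fitted maximal effect; 0% = DMSO wells and -100% = cell-free medium wells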
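Cytotoxicity counter-line: IDH1KD HT-1080, 48 h, CellTiter-Glo. Curves classed by r2, magnitude and activity.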
HT1080NT lethal = kills 2HG-producing HT-1080-NT fibrosarcoma cells; AID 686970; HT-1080-NT fibrosarcoma viability, CellTiter-Glo ATP luminescence, 48 h; 360,000 tested, 1.6% active; Potency, µM (titrated, usually from 46.1 µM), without a hit: at the highest dose activity, negative = less viability, hits mostly cytotoxic;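 further: NT is the 2HG producing partner of a matched IDH1 knockdown line; potency means the concentration at half of the fitted maximal effect; 0% = DMSO-treated cells and -100% = media-only wells without cells; nearly all actives have a fitted effect of over 55% in size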
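750 cells/well, RPMI + 5% FBS; 2 h settle, compound pin-transfer, 48 h at 37 degrees C. CellTiter-Glo 10 min RT, luminescence. Normalized to DMSO and media-only wells.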
TDP1 cell CPT = growth inhibition of DT40 Tdp1-/-;hTDP1 cells with camptothecin (screen for TDP1 inhibitors) | Potency, µM (series often up to 46.2 µM), for inactives: at the top dose activity change, negative = growth inhibition, usual class: inhibitors | chicken DT40 Tdp1-/-;hTDP1 cells + 20 nM CPT, ATP luminescence, 48 h | 420,000 tested, 12% active; further: potency means the concentration at half of the fitted maximal effect; nearly all actives have a fitted effect of over 55% in size
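Cell growth measured by CellTiter-Glo luminescence after a minimum 48 h, 37 C compound exposure with 20 nM CPT in Tdp1-knockout DT40 cells stably expressing hTDP1, seeded 400/well; qHTS titration format.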
IL1B secr inh = inhibitors of inflammasome signaling (IL-1 beta secretion); 360,000 tested, 4.7% active; THP-1 LPS/ATP IL-1B secretion, AlphaLISA, 16 h; hits give low values; activity change, % at 57.5 µM; AID 743279; in the data active means activity change below about -50%; inconclusive means mostly about -30% to -49%
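THP-1 cells pretreated 1 hr with compounds (up to 57.5 uM final), then stimulated with LPS (250 ng/mL final) plus ATP (1.25 mM final); secreted IL-1B measured by AlphaLISA after 16 hr, decreased signal indicating inhibition.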
TDP1 cell noCPT = qHTS for Inhibitors of human tyrosyl-DNA phosphodiesterase 1 (TDP1): qHTS in cells in absence of CPT. DT40 Tdp1-/- hTDP1 cells, no CPT, ATP luminescence, 48 h. Potency, µM (series often up to 46.2 µM), inactives show top-dose activity change, negative = growth inhibition, actives largely listed as inhibitors. 420,000 tested, 15% active. AID 686978, 2013; further: potency means the concentration at half of the fitted maximal effect; nearly all actives have a fitted effect of over 55% in size
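Growth kinetics read by CellTiter-Glo luminescence after ≥48 hr at 37 °C. Cells: DT40 Tdp1-/- stably carrying human TDP1, 400 per well, compound exposure in the absence of CPT (DMSO vehicle).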
ELG1 DNA repair = blocks ELG1-dependent DNA repair in HEK293T cells; Potency, µM (titrated, usually from 46.1 µM), without a hit: at the highest dose activity change, negative = inhibition, hits mostly inhibitors; 330,000 tested, 2.3% active; HEK293T ELG1-luciferase reporter, luminescence, 16 h; DNA damage induced by 5-fluorouridine; AID 504467; further: potency means the concentration at half of the fitted maximal effect; nearly all actives have a fitted effect of over 55% in size
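Step one: seed 2,000 cells per well. Step two: pin-transfer compound or DMSO alongside 5-fluorouridine. Step three: incubate 16 hr, 37 °C, 5% CO2. Step four: add ONE-Glo, wait 30 min, read luminescence.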
An asterisk follows results filed as active; i = inactive; ? = inconclusive; / = no result shown; [ ] = remark or other dose. Unless noted, the call rests on the fitted dose curve; in most records, active means well fitted curve in the direction sought with a large enough effect; inconclusive means small, poorly fitted or top-dose-only effect, or another doubt; inactive means no such curve, though single readings can be large; an effect the other way counts as inactive or inconclusive. Unless noted, on the % scale 0 is the no-effect control and ±100 the full control effect.

SMILES	HT1080 IDH1KD tx	HT1080NT lethal	TDP1 cell CPT	IL1B secr inh	TDP1 cell noCPT	ELG1 DNA repair
Cc1cccc(N(C)C(=O)C2CCCN2S(=O)(=O)c2cccc3nsnc23)c1 (stereo unspecified)	16.8%	8.4%	-26.5%	?	-7.6%	-6.0%
CCOC(=O)Nc1nc2ccc(Cn3cccc3)cc2[nH]1	?	3.26µM*	0.82µM*	28.5	0.581µM*	/
COc1ccc(N2C3=[N+](CCCC3)CC2(C)O)cc1 (stereo unspecified)	-38.6%	0.2%[9.24 µM]	4.11µM*	5.5	3.66µM*	-14.9%
CC(C)c1ccc(N2C(=O)CSC23C(=O)N2CCCc4cccc3c42)cc1 (stereo unspecified)	0.4%	3.9%	-16.5%	-4.9	-27.2%	13.4%
CN(C)CCOC1(Cc2ccc(F)cc2)CCC(C(C)(C)C)CC1 (stereo unspecified)	-10.7%	-19.8%	?	-104.4*	18.4µM*	/
NNC(=O)CN1CCN(c2ncc(C(F)(F)F)cc2Cl)CC1	1.0%	-2.4%	-18.2%	28.3	-25.9%	-12.6%
O=[N+]([O-])c1cccc(-c2cc3cccc[n+]3cc2-c2cccc([N+](=O)[O-])c2)c1	3.0%	0.9%	-9.9%	18.0	-12.0%	-11.0%
CC(=O)/C(C=Nc1noc(C)c1Br)=C(\C)O	-0.8%	3.6%	-5.9%	0.0	6.3%	?
CC(C)(C)C(C(=O)NC1CCCC1)N1CCN(c2ncccc2C#N)CC1 (stereo unspecified)	4.9%	0.0%	16.4µM*	3.1	?	/
CC(C)(C)NC(=O)C[C@H]1C[C@H](C(=O)N2CCCCC2)[C@@]2(CCc3ccccc3)c3[nH]c4cc(-c5ccco5)ccc4c3CCN2C1=O	-4.8%	-5.4%	18.4µM*	0.0	23.1µM*	-0.9%
CCN(CC)C(=O)c1ccccc1NC(=O)c1cccc(S(=O)(=O)N(CC)CC)c1	0.5%	-3.7%	-16.2%	-16.2	-10.2%	-21.0%
COc1ccc(OC)c(-n2c3c(cc(-c4nc(-c5ccc(Cl)cc5)cs4)c2=O)C(=O)CC(C)(C)C3)c1	/	/	-9.5%	/	-20.4%	/
CCN(CC)C(=O)c1ccc(Nc2nnc(-c3ccc(C)c(S(=O)(=O)NC)c3)c3ccccc23)cc1	/	/	25.9µM*	/	20.6µM*	/
COc1ccc(-c2cn3c(C)c(C(=O)Nc4cc(NC(C)=O)ccc4OC)sc3n2)cc1	?	?	13µM*	5.0	9.2µM*	13.2%
CC(=O)Nc1ccc(C2C(=O)c3ccccc3C2=O)cc1	5.0%	-2.8%	-26.5%	-19.3	?	?
C=CCn1c(=O)c(C(=O)NC(C)c2ccccc2)c(O)c2ccccc21 (stereo unspecified)	-5.1%	-0.6%	?	19.7	-20.8%	-4.1%
Cc1cc(Nc2ccc(Br)cc2)nc(-c2ccccc2O)n1	-14.9%	2.9%	?	-24.2	-25.2%	4.7%
O=C(COc1ccc(S(=O)(=O)N2CCOCC2)cc1Cl)NC1CC1	11.4%	13.9%	-6.4%	29.5	-21.9%	25.4%
N#CC1=C(N)Oc2cc3ccccc3cc2C1c1cccnc1 (stereo unspecified)	5.8µM*	6.51µM*	8.2µM*	-11.9	7.31µM*	14.6%
COc1ccc(CNCc2ccc3c(c2)OCO3)c(OC)c1OC	-1.5%	-11.2%	?	3.8	?	-9.4%
COC(=O)c1cc(=O)n(Cc2ccc(OC)c(OC)c2)c(=Nc2ccc(F)cc2)s1	-15.7%	?	16.4µM*	-22.8	14.6µM*	?
COCCCn1c(SCC(=O)NNC(=O)c2cccc(O)c2)nnc1-c1ccncc1	-8.7%	0.3%	9.7%	7.4	7.7%	10.7%
Cc1ccc(S(=O)(=O)N2[C@@H](CO)CO[C@H]2CC(=O)c2ccccc2)cc1	2.5%	-1.0%	10.8%	-20.2	0.1%	/
COc1ccc(Cl)cc1NC(=O)CSc1nc(=O)n(CCN(C)C)c2c1CCCC2	-0.6%	-14.1%	16.4µM*	?	?	-3.2%
Cn1cccc1Cc1nnc(SCC(=O)Nc2nccs2)n1C	2.3%	23.1%	-1.8%	0.0	-6.5%	4.4%
SMILES	HT1080 IDH1KD tx	HT1080NT lethal	TDP1 cell CPT	IL1B secr inh	TDP1 cell noCPT	ELG1 DNA repair
COc1ccc(C(CC(=O)Nc2ccc(Br)cn2)N2Cc3ccccc3C2=O)cc1 (stereo unspecified)	/	/	5.17µM*	/	23.1µM*	/
CCCN1CCC(NC(=O)c2cccc(Oc3ccccc3)c2)CC1	-0.6%	-3.0%	?	i	23.1µM*	?
CC(=O)Nc1ccc(S(=O)(=O)N2CC3(C)CC2CC(C)(C)C3)cc1 (stereo unspecified)	-16.5%	-1.0%	-5.6%	46.6	?	3.7%
COc1ccc(Cl)cc1NC(=O)c1c(NCc2cccs2)sc2c1CCC(C)C2 (stereo unspecified)	/	/	?	/	13µM*	/
Cc1c(-c2ccccc2)nc(-c2ccccc2)[nH]c1=O	11.5%	10.4%	-12.2%	0.0	-15.7%	13.8%
COc1ccc(C(=O)CC(=O)c2ccc(OC)cc2)cc1	-1.0%	-15.9%	1.8%	-3.6	-11.9%	?
Cc1ccccc1OCC(=O)N=Nc1c(O)n(C)c2ccccc12	-2.4%	-1.4%	?	55.5	-5.7%	?
CCc1ccc(C(=O)CSc2nc3ccccc3c(=O)[nH]2)cc1	1.2%	0.9%	1.46µM*	51.2	1.64µM*	?
CCc1nc2c(OCc3ccccc3C(=O)OC)cccn2c1N(C)C(=O)CC(C)C	0.9%	8.9%	16.4µM*	9.9	13µM*	/
COc1ccccc1/C=N/n1c(C)nnc1-n1nc(C)cc1C	5.9%	0.0%	-27.8%	25.7	-2.6%	10.9%
COc1ccc(-c2noc(-c3ccccc3Cl)n2)cc1OC	6.4%	2.5%	-10.2%	-2.5	-18.3%	?
O=C(NC(c1ccccc1)c1ccsc1)C1CCN(Cc2ccc(Cl)c(Cl)c2)CC1 (stereo unspecified)	4.3%	9.0%	?	?	?	/
COc1cccc(-c2cc(NC=O)c3ncc(-c4ccc(F)c(Cl)c4)n3c2)c1	-2.5%	-5.6%	?	?	?	/
COc1cccc(CNC(=O)C2CCN(C(=O)c3sccc3-n3cccc3)CC2)c1	/	/	-1.4%	/	-3.0%	/
Cc1ccc(C)c(S(=O)(=O)N2CCCCC2CCNC(=O)C(=O)NCc2cccnc2)c1 (stereo unspecified)	-15.8%	-3.2%	?	2.9	?	0.7%
COc1cc2c(cc1OC)C(c1ccc(-c3ccc(Cl)c(Cl)c3)o1)=NCC2	23.1µM*	?	4.11µM*	-59.3*	1.84µM*	14.6µM*
